Records with an inconclusive call do not appear. Activity calls are given as the source filed them. Unless noted, calls follow the shape of the dose curve; as a rule, active = well fitted curve in the direction sought with a large enough effect; inconclusive = small, poorly fitted or top-dose-only effect, or another doubt; inactive = no such curve, though single readings can be large; an effect the other way counts as inactive or inconclusive.
Experiments:
[1] = qHTS for differential inhibitors of proliferation of Plasmodium falciparum line D10 (AID 1877);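 also: parasites grown with compound for 72 h before DNA staining; plate controls were vehicle wells for no effect and reference inhibitor wells for full effect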
[2] = qHTS for differential inhibitors of proliferation of Plasmodium falciparum line Dd2 (AID 1882); settings: Potency: Plasmodium falciparum Dd2 proliferation inhibition;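 also: series mostly up to about 29 µM; plate controls were DMSO vehicle for no effect and 0.29 µM artemisinin for full effect; nearly all actives have a fitted effect of over 65% in size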
Method in brief: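 SYBR Green DNA fluorescence (ex 485, em 535 nm) after overnight lysis quantifies parasite growth; compound exposure lasted 72 h at 37 C on infected red cells at 2.5% hematocrit, 0.3% parasitemia (final). Artemisinin 0.29 uM and vehicle wells define normalization.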

[3] = qHTS for differential inhibitors of proliferation of Plasmodium falciparum line W2 (AID 1883); settings: Potency: Plasmodium falciparum W2 proliferation inhibition;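 also: parasites grown with compound for 72 h before lysis and staining; 0% = vehicle wells and -100% = control inhibitor wells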
[4] = qHTS for differential inhibitors of proliferation of Plasmodium falciparum line HB3 (AID 1886); settings: Potency: Plasmodium falciparum HB3 proliferation inhibition;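 also: parasites grown with compound for 72 h before SYBR Green readout; plate controls were vehicle for no effect and reference inhibitor for full effect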
[5] = qHTS Assay for Modulators of Human Peripheral Myelin Protein 22 (PMP22) Expression/Activity (AID 1967; active = well fitted curve in the direction sought with a large enough effect in the signal ratio; the % refers to the signal ratio;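 also: 0% = untreated cells and 100% end not stated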)
Method in brief: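 Mouse MSC80 Schwann cells carrying Pmp22 promoter–green click beetle luciferase plus EF-alpha–red luciferase control, dosed 24 h at 37 °C. Dual-filter luminescence, overlap-corrected; %Activity from green/red ratio normalised to untreated cells, concentration-response curves fitted.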

[6] = target: Ferritin light chain (Equus caballus) (UniProt P02791); assay: qHTS Validation Assay for Identification of Novel General Anesthetics (AID 2323); also: series mostly up to about 77 µM; % is scaled to controls: 0 for no effect and ±100 for the full control effect
Method in brief: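 Horse-spleen apoferritin (10 uM) in PBS with 50% saturated 1-aminoanthracene; compounds pin-transferred, 10 min at room temperature. Fluorescence read at 380/535 nm, normalized to free 1-AMA and 1-AMA/apoferritin values; four-parameter Hill fit.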

[7] = target: ATP-dependent DNA helicase Q1 (Homo sapiens) (UniProt P46063); assay: qHTS Validation Assay for Inhibitors of RecQ-Like Dna Helicase 1 (RECQ1) (AID 2353);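 also: plate controls were DMSO vehicle for no effect and enzyme-free control for full effect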
Method in brief: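 RECQ1T1 50 nM; forked duplex (20 bp + 30-nt ss tails) 200 nM, ATP 2 mM final; pH 8.0, 2 mM MgCl2, 2.5 ug/ml poly(dI-dC); 15 min compound preincubation; discontinuous kinetic read over 2 h at RT.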

[8] = Validation screen for inhibitors of Lassa infection (AID 463096; calls by dose curve; also: % is scaled to controls: 0 for no effect and ±100 for the full control effect)
[9] = Validation screen for small molecules that induce DNA re-replication in MCF 10A normal breast cells (AID 463097); also: 0% is about no effect; nearly all actives have a fitted effect of over 60% in size
Method in brief: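 MCF 10A cells exposed to compound 48 hr at 37 C, 5% CO2, then Hoechst-stained 40 min. Laser-scanning imaging of nuclear DNA content (405 nm ex, 500-530 nm em); re-replication scored as rise in nuclei with elevated fluorescence intensity.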

[10] = Quantitative high throughput screen for delayed death inhibitors of the malarial parasite plastid, 96 hour incubation (AID 488745);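 also: luciferase-expressing P. falciparum in erythrocytes at 2% hematocrit and 0.1% parasitemia; series mostly up to about 29 µM; % is scaled to controls: 0 for no effect and ±100 for the full control effect; nearly all actives have a fitted effect of over 70% in size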
Method in brief: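 Readout is firefly luciferase luminescence from an integrated reporter in P. falciparum; lower signal marks inhibited growth. Cultures at 2% hematocrit and 0.1% parasitemia were treated with compound across two generations (96 h, 37 C, 5% CO2).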

[11] = Quantitative high throughput screen for delayed death inhibitors of the malarial parasite plastid, 48 hour incubation (AID 488752); also: % is scaled to controls: 0 for no effect and ±100 for the full control effect; nearly all actives have a fitted effect of over 65% in size
Method in brief: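 First, compound was pinned into RPMI 1640 medium containing 0.5% Albumax. Next, reporter-parasite-infected erythrocytes were added to 2% hematocrit and 0.1% parasitemia. After 48 h at 37 C under 5% CO2, luciferase detection reagent was added and luminescence read.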

[12] = target: M-phase phosphoprotein 8 (Homo sapiens) (UniProt Q99549); assay: qHTS Validation Assay for Inhibitors for MPP8 Chromodomain Interactions with Methylated Histone Tails (AID 488949); also: top concentration of the series differs between compounds; % is scaled to controls: 0 for no effect and ±100 for the full control effect; nearly all actives have a fitted effect of over 55% in size
Method in brief: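 MPP8 (50 nM) was pre-bound to 50 nM biotinylated H3(1-18)K9me3 peptide in PBS pH 7.4 with 0.01% Tween-20. Compounds were then added for 30 min at room temperature, and complex disruption was read by AlphaScreen with streptavidin donor and nickel-chelate acceptor beads.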

[13] = target: Transient receptor potential cation channel subfamily V member 1 (Homo sapiens) (UniProt Q8NER1); assay: HTS Assay for Compounds that Act as Enhancers of the Vanilloid Receptor 1 (AID 488979); also: 0% is about no effect
Method in brief: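 Calcium influx kinetics via Fluo-8 (480/520 nm) in TRPV1-expressing cells, 2000/well cultured overnight at 35.5C. Compound-alone read 3 min (agonist phase), followed by EC20 capsaicin challenge for 2 min (enhancer phase).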

[14] = target: Thyrotropin receptor (Homo sapiens) (UniProt P16473); assay: qHTS Assay for Antagonists of the Thyroid Stimulating Hormone Receptor (AID 488980); also: series mostly up to about 58 µM; 0% is about no effect
Method in brief: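 TSHR-transfected HEK293 cells (2000/well) in HEPES-buffered HBSS with 70 uM RO 20-1724 were stimulated with 4 nM TSH (EC80, final) in the presence of compound. cAMP was measured by HTRF competition after lysis and 30 min at RT.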

[15] = target: Thyrotropin-releasing hormone receptor (Homo sapiens) (UniProt P34981); assay: qHTS for Small Molecule Agonists and Allosteric Enhancers of Human TRH Receptor: Validation Screen for Agonists (AID 493127;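 active = calcium activation more than 3 SD above the typical response in the agonist read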;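 also: intracellular calcium rise by fluo-8 fluorescence before TRH EC20 addition; 0% is about no effect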); settings: TRH receptor agonist cell assay; at 2 µM; hits give high values
Method in brief: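 Compounds are added by online pintool to dye-loaded TRHR cells while fluorescence is recorded every second. A rise in calcium signal during the agonist read marks activation; a later 10 nM TRH addition (EC20) serves the separate enhancer mode.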

[16] = target: Galactokinase (Homo sapiens) (UniProt P51570); assay: qHTS Validation Assay for Inhibitors of Human Galactokinase (GALK) (AID 493189); also: 0% is about no effect
Method in brief: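 GALK (5 nM) with 35 uM ATP and 100 uM galactose in HEPES pH 8.0 with MgCl2, NaCl, DTT and BSA. Reaction ran 1 h at room temperature. Residual ATP read by Kinase-Glo Plus luminescence.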

[17] = target: Ubiquitin carboxyl-terminal hydrolase 1 (Homo sapiens) (UniProt O94782); assay: Inhibitors of USP1/UAF1: Pilot qHTS (AID 504865);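 also: rhodamine fluorescence freed from ubiquitin-rhodamine substrate followed over time; top concentration of the series differs between compounds; % is scaled to controls: 0 for no effect and ±100 for the full control effect; nearly all actives have a fitted effect of over 35% in size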
Method in brief: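 USP1/UAF1 complex at 1 nM preincubated 15 min at room temperature with compound, then Ub-Rho substrate added at 150 nM final. Fluorescence (480/540 nm) read kinetically in 50 mM HEPES pH 7.8, 0.5 mM EDTA, 1 mM TCEP, 0.1 mg/ml BSA, 0.01% Tween-20.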

[18] = target: Voltage-gated inwardly rectifying potassium channel KCNH2 (Homo sapiens) (UniProt Q12809); assay: qHTS Assay for Small Molecule Inhibitors of the Human hERG Channel Activity (AID 588834);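 also: top concentration of the series differs between compounds; % is scaled to controls: 0 for no effect and ±100 for the full control effect; lower thallium flux fluorescence means stronger hERG block; nearly all actives have a fitted effect of over 50% in size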
Method in brief: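 Thallium serves as surrogate for K+ influx through BacMam-delivered hERG in U2OS cells. Compounds are added for about 10 minutes after dye loading; stimulation buffer then starts flux, monitored kinetically on FDSS.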

[19] = system: Zika virus NS2B-NS3 protease; assay: Primary screen GU AMC qHTS for Zika virus inhibitors (AID 1347154);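 also: 0% = no-inhibitor control and -100% = no-enzyme control; nearly all actives have a fitted effect of over 70% in size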
Method in brief: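 Fluorogenic AMC-substrate cleavage by noncovalent NS2B-NS3 protease complex (25 nM, pH 8.0 Tris buffer with Tween 20) followed for 15 minutes at room temperature (~20% conversion). Percent inhibition from ex340/em450 signal change, fitted by 4-parameter Hill equation.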

[20] = Primary qHTS for small molecule stabilizers of the endoplasmic reticulum resident proteome: Secreted ER Calcium Modulated Protein (SERCaMP) assay (AID 1508630); also: % is scaled to controls: 0 for no effect and ±100 for the full control effect
Method in brief: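 The SH-SY5Y reporter protocol was run at 3 concentrations up to 38.3 uM (primary) or 11 concentrations (follow-up): 16 h compound, 100 nM thapsigargin for 4 h, then extracellular luciferase luminescence.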

Sequence of Voltage-gated inwardly rectifying potassium channel KCNH2 (Homo sapiens) (Q12809 whole entry, looked up): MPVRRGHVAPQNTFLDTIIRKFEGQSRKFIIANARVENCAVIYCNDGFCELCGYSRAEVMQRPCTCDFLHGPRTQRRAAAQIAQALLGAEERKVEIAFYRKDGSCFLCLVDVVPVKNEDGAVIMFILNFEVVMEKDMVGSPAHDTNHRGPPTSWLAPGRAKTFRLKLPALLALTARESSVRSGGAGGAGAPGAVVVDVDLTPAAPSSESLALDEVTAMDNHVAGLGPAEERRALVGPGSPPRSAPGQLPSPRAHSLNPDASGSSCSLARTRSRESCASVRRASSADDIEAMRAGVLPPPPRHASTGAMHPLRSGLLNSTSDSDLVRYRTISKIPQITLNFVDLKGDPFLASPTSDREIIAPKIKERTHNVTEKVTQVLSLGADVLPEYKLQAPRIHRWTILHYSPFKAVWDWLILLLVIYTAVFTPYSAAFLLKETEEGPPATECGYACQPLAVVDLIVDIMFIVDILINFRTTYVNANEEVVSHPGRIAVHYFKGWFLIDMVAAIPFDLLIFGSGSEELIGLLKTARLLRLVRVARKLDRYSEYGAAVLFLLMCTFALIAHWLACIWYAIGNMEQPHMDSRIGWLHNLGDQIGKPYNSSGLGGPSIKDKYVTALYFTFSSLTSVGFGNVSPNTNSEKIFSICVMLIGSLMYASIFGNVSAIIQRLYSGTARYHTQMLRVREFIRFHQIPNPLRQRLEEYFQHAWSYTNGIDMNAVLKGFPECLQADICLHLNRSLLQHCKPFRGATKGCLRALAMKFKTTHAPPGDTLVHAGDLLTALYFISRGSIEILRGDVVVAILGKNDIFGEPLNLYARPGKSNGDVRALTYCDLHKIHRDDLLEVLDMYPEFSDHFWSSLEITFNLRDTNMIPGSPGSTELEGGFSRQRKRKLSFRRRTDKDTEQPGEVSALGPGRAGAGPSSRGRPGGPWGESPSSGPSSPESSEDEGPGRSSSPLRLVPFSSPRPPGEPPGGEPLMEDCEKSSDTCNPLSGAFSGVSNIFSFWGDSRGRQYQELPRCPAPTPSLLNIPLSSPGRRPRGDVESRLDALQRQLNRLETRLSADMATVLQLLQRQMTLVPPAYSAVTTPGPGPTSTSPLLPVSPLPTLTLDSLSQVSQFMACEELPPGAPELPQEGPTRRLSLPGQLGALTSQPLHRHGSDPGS
Sequence of Galactokinase (Homo sapiens) (P51570 whole entry, looked up): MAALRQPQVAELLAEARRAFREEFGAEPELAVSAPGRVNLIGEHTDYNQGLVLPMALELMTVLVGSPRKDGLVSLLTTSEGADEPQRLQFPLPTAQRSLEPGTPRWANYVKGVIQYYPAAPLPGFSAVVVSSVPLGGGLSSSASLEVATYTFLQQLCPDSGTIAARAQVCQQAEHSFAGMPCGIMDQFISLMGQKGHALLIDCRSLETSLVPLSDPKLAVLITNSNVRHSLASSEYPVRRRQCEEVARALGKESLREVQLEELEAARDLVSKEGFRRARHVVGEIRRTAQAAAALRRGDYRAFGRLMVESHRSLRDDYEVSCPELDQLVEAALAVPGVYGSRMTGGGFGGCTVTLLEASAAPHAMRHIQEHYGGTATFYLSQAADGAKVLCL
Sequence of Thyrotropin-releasing hormone receptor (Homo sapiens) (P34981 whole entry, looked up): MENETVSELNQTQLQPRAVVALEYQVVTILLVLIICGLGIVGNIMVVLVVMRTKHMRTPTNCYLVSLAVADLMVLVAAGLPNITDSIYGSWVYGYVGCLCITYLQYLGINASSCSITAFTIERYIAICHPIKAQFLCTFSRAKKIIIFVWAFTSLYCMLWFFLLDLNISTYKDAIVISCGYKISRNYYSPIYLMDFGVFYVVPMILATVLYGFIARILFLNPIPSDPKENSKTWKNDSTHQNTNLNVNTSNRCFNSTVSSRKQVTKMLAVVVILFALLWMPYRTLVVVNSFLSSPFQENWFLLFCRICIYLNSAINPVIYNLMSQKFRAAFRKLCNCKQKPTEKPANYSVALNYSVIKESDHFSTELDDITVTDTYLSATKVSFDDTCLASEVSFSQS
Sequence of ATP-dependent DNA helicase Q1 (Homo sapiens) (P46063 whole entry, looked up): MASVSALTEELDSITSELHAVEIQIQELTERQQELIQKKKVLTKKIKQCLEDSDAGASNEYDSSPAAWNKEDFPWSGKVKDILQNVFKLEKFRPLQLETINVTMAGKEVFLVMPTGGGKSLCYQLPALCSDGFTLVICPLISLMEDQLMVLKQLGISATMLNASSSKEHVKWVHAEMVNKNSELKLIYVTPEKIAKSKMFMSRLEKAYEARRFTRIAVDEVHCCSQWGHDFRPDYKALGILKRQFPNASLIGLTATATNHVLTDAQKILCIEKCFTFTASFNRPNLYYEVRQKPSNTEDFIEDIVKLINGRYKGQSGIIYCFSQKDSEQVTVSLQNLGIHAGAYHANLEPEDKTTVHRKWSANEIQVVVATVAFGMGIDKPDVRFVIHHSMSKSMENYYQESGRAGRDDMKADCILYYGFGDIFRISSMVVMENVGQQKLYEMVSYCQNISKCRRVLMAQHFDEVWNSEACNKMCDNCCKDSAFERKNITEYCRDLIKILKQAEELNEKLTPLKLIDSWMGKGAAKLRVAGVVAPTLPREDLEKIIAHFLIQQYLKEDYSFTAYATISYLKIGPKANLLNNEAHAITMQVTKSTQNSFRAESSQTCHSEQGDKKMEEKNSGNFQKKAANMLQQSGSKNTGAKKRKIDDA
Sequence of Ubiquitin carboxyl-terminal hydrolase 1 (Homo sapiens) (O94782 whole entry, looked up): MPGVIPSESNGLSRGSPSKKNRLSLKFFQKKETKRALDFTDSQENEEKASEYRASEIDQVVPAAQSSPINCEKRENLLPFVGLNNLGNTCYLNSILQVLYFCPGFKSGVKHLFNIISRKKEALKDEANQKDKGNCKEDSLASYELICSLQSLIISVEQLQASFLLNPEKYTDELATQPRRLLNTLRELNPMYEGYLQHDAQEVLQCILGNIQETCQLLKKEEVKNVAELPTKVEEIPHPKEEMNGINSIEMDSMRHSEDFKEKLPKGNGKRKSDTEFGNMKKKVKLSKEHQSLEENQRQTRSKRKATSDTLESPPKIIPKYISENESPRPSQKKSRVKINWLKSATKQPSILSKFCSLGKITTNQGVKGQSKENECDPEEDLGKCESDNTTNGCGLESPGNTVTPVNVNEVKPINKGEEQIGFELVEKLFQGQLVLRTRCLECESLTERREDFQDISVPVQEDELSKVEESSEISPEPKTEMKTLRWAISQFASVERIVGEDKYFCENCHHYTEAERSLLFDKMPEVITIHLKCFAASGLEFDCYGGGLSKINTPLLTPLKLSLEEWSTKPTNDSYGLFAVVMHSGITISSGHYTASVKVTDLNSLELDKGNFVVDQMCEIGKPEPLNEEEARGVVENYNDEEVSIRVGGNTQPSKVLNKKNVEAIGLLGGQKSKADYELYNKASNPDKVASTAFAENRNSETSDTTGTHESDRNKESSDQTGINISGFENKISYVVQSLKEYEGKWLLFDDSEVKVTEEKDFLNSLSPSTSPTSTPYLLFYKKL
Sequence of Transient receptor potential cation channel subfamily V member 1 (Homo sapiens) (Q8NER1 whole entry, looked up): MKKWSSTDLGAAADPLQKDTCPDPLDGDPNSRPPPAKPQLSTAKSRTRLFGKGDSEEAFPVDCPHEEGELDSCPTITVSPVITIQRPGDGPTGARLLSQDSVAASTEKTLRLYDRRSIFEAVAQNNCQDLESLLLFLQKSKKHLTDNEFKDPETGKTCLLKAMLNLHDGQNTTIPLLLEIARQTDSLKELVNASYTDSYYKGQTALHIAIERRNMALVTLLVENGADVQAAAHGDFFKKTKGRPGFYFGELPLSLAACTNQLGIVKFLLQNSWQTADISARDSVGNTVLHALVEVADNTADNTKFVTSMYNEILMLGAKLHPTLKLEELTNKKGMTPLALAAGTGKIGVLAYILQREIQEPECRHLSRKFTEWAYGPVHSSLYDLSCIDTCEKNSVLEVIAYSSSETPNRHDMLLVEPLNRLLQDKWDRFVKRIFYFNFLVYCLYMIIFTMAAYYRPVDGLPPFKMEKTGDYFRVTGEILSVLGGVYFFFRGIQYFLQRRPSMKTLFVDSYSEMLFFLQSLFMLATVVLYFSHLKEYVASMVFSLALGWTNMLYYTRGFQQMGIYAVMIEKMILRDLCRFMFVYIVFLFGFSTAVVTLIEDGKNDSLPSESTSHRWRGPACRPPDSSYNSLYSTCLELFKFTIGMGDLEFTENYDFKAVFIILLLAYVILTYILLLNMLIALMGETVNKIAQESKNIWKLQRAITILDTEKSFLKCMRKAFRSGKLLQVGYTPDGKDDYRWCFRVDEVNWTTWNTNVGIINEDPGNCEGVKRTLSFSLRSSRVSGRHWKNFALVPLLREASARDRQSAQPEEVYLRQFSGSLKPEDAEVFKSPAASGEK
Sequence of Ferritin light chain (Equus caballus) (P02791 2-175 limits assumed): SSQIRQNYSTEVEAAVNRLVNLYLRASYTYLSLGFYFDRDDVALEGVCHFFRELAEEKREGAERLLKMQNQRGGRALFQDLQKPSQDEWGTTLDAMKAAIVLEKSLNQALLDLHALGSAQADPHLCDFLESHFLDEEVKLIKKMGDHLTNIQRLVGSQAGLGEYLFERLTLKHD

N[C@@H](Cn1cc(I)c(=O)[nH]c1=O)C(=O)O
inactive: Potency [1] | Potency [2] | Potency [3] | Potency [4] | outcome [5] | outcome [6] | Potency [7] | Potency [8] | Potency [9] | Potency [10] | Potency [11] | Potency [12] | outcome [13] | outcome [14] | activation [15] 0.375% | outcome [16] | Potency [17] | Potency [18] | Potency [19] | Potency [20]

Reference: PubChem BioAssay (NCATS)
